Test results taken from PubChem BioAssay AID504648 (National Center for Advancing Translational Sciences (NCATS), 2011).
The campaign covered roughly 390,000 compounds. About 610 (0.16%) were called active. Entries that show only a call come without a potency. Roughly 4% stayed inconclusive and do not appear here. The sample holds actives, similar compounds and a random draw of the others, so the mix is not that of the screen. Values without a mark were called inactive. Calls follow the shape of the dose curve; as a rule, active = well fitted inhibition curve with a large enough effect; inconclusive = small, poorly fitted or top-dose-only effect, or effect the other way, or another doubt; inactive = no such curve, though single readings can be large or run the other way.

Experiment: Nrf2 qHTS screen for inhibitors: counterscreen for cytotoxicity
Settings: A549 ARE-Fluc cells, CellTiter-Fluor viability, 18-24 h; series mostly up to 46 µM
Outline: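 A549 ARE-Fluc cells in 5% FBS OPTI-MEM, 5000 cells/well, rested 2 h then exposed to compounds in concentration-response for 18-24 h at 37 °C. Viability by CellTiter-Fluor fluorescence (Ex 405/Em 525) after 30 min; luciferase luminescence (BugLite, 15 min, RT) read afterwards.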
Potency is read from the fitted curve at half-maximal effect.

| SMILES | Potency | activity change, negative = cytotoxicity |
| --- | --- | --- |
| Cc1ccc(/C=C2/SC(=S)N(CCC(=O)NCCCN3CCOCC3)C2=O)cc1 | 14.6 µM (active) |  |
| CC(=O)NC(c1cccs1)c1cc(Cl)c2cccnc2c1O (configuration not stated) | inactive |  |
| C=CC(=O)Nc1ccc(Nc2ccnc(Nc3ccc(N4CCN(C)CC4)cc3)n2)cc1 | 9.2 µM (active) |  |
| COc1ccc(C2/C=C\CN(Cc3ccco3)C(C)C(=O)N2Cc2ccc(F)cc2)cc1 (configuration not stated) | inactive |  |
| COc1ccc(C2/C=C\CN(C(=O)c3ccc(C)cc3)C(Cc3ccccc3)C(=O)N2Cc2ccc(F)cc2)cc1 (configuration not stated) | inactive |  |
| CCOc1ccc(CC(=O)NCCc2csc3nc(-c4ccccc4F)nn23)cc1 | inactive |  |
| COC(=O)c1ccccc1S(=O)(=O)Nc1ccc(OC)cc1 | inactive |  |
| CC1(C)CCc2cc(S(=O)(=O)N3CCN(c4nc(-c5cccs5)nc5ccccc45)CC3)ccc2O1 | inactive |  |
| Cc1ccc(CNS(=O)(=O)c2ccc(C(=O)N(C)C)s2)cc1 | inactive |  |
| C=C1CCN(C(CC(C)C)C(=O)NCc2cc(OC)c(OC)c(OC)c2)S(=O)(=O)c2ccccc21 (configuration not stated) | inactive |  |
| COC(=O)c1ccccc1NC(=O)c1ccc(C#N)cc1 | inactive |  |
| COc1cccc(NC(=O)Nc2ccc3c(c2)N(C)C(=O)c2ccccc2S3)c1 | inactive |  |
| COc1cc(C(CCN2CCN(c3ccccc3)CC2)c2c(OC)cc(OC)c3ccc(=O)oc23)cc(OC)c1OC (configuration not stated) | inactive |  |
| Cc1c(N=Nc2ccc(N(C)C)cc2)c(=O)n(-c2ccccc2)n1C | 18.4 µM (active) |  |
| CC(=NNC(=S)N1CCCCCC1)c1ccccn1 | 20.6 µM (active) |  |
| COc1ccc(C2Nc3ccccc3C(=O)N2Cc2ccc(CNC(=O)CO)cc2)cc1COc1ccc(NC(C)=O)cc1 (configuration not stated) | inactive |  |
| Oc1ccc(Cl)cc1C1C=C(c2ccc3c(c2)OCO3)NC(c2ccc(F)c(Br)c2)N1 (configuration not stated) | inactive |  |
| COC(=O)C(CC(C)C)NS(=O)(=O)c1cc(Br)ccc1Br (configuration not stated) | inactive |  |
| CCN(CC)c1nc(C#N)nc(OC)n1 | inactive |  |
| COc1cccc(C(=O)NC2CCN(C#N)CC2)c1 | inactive |  |
| CCN(CC)CCC(c1ccc2c(c1)OCO2)c1c(OC)cc(OC)c2c(-c3ccccc3)cc(=O)oc12 (configuration not stated) | inactive |  |
| Cc1ccc(CNc2ncnc3cc(-c4ccc5c(c4)OCO5)ccc23)o1 | inactive |  |
| CN(C)c1ccc(C(=O)NCC(=O)OC(C(=O)Nc2cc(C(F)(F)F)ccc2Cl)c2ccccc2)cc1 (configuration not stated) | inactive |  |
| Cc1cc2nc(NC(=O)c3ccc(S(=O)(=O)N4CCOCC4)cc3)sc2cc1C | inactive |  |
| O=S(=O)(c1ccc2c(c1)OCCO2)N1CCN(S(=O)(=O)c2cc(F)ccc2F)CC1 | inactive |  |
| Cc1ccc(Nc2c(-c3ccc(N(C)C)cc3)nc3nc[nH]n23)cc1 | inactive |  |

| SMILES | Potency | activity change, negative = cytotoxicity |
| --- | --- | --- |
| COc1cccc(OC2=NS(=O)(=O)c3ccccc32)c1 |  | 8.49% [at 65.3 µM] |
| COc1ccc(-c2ccc3ncnc(NCc4cccs4)c3c2)cc1OC | inactive |  |
| Cc1ccc(C(=O)NC2CCN(C#N)CC2)cc1 | inactive |  |
| Cc1ccc(OCCn2c(CNc3ccccc3C)nc3ccccc32)cc1 | inactive |  |
| CCCS(=O)(=O)N1CCC(n2c(C(F)(F)F)nc3cccnc32)CC1 | inactive |  |
| O=S(=O)(c1cccc(C(F)(F)F)c1)N1CCN(c2nc(-c3cccs3)nc3ccccc23)CC1 | inactive |  |
| Cc1cc(C)cc(NC(=O)CCS(=O)(=O)c2cc3c4c(c2)CCN4C(=O)CC3)c1 | inactive |  |
| Cc1ccc(S(=O)(=O)NC(C(=O)N2CCOCCOCCOCCOCC2)c2ccccc2)cc1 (configuration not stated) | inactive |  |
| O=C(Nc1nc2ccc([N+](=O)[O-])cc2s1)c1ccc(S(=O)(=O)N2CCCc3ccccc32)cc1 | 9.2 µM (active) |  |
| CN(C)c1ccc(Nc2c3c4c(cccc4n(C)c2=O)C(=O)c2ccccc2-3)cc1 | 14.6 µM (active) |  |
| O=C(Nc1nnc(S(=O)(=O)N2CCCc3ccccc32)s1)c1cccc(F)c1 | inactive |  |
| COc1ccc(C2=Nn3c(nnc3-c3ccccc3O)SC2)cc1 | inactive |  |
| Oc1ccc(Cl)cc1C1C=C(c2ccc3c(c2)OCO3)NC(c2c(F)cccc2Cl)N1 (configuration not stated) | inactive |  |
| COc1ccc(CCn2c3c(c(=O)[nH]c2=S)CN(C(C)C)CN3)cc1OC | inactive |  |
| CCN1/C(=C/C(=S)Nc2ccccc2)Sc2ccccc21 | 16.4 µM (active) |  |
| CCOc1ccc(NC(=O)c2c(NCc3cccc(OC)c3OC)sc3c2CCC3)cc1 | inactive |  |
| COc1ccccc1NC(=O)CSC1=Nc2ccccc2C2=NC(CC(=O)NCc3cccs3)C(=O)N12 (configuration not stated) | inactive |  |
| COc1cc(OC)c2c(c1C(CCN1CCCCC1)c1ccc(N(C)C)cc1)OC(=O)CC2c1ccc(N(C)C)cc1 (configuration not stated) | inactive |  |
| CC(=O)Nc1ccc(S(=O)(=O)N2N=NC3C2C2CC4C3(CN(C(=O)OC(C)(C)C)S4(=O)=O)O2)cc1 (configuration not stated) | inactive |  |
| COc1cc(Cl)c(C)cc1NC(=O)CCc1nc2cccnc2n1Cc1cccs1 | inactive |  |
| Cc1ccc(C(=O)Nc2nc(-c3ccccc3)ns2)cc1 | inactive |  |
| Cc1ccc(CN2CCCn3nc(C(=O)NCc4ccccc4Cl)cc3C2=O)cc1 | inactive |  |
| COc1ccc(C2Nc3ccccc3C(=O)N2Cc2ccco2)cc1COc1cccc(NC(C)=O)c1 (configuration not stated) | inactive |  |
| O=[N+]([O-])c1ccc(S(=O)(=O)N2CCN(c3nc(-c4ccccc4)nc4ccccc34)CC2)cc1 | inactive |  |
| O=C(CCC1N=C2c3ccccc3N=C(SCc3ccccc3F)N2C1=O)NCCc1ccccc1 (configuration not stated) | inactive |  |
| CNC(=O)c1ccsc1NC(=O)c1ccc(S(=O)(=O)N2CCc3ccccc32)cc1 | inactive |  |

| SMILES | Potency | activity change, negative = cytotoxicity |
| --- | --- | --- |
| C=CCNC(=O)c1ccc2nc(-c3ccco3)c(-c3ccco3)nc2c1 | inactive |  |
| Cc1ccccc1OCCSc1nc2ccc(NC(=O)c3ccco3)cc2s1 | inactive |  |
| O=C(NCc1ccccn1)[C@]1(C(F)(F)F)C[C@H](CCc2ccccc2)CCCO1 | inactive |  |
| Cc1c(Cl)cccc1-c1ccc(CNCCCSc2nnnn2C)o1 | inactive |  |
| O=S1(=O)N=C(Oc2cccc(Br)c2)c2ccccc21 | inactive |  |
| C=CCCN(C(Cc1ccccc1)C(=O)OC)S(=O)(=O)c1cc(Br)ccc1Br (configuration not stated) | inactive |  |
| CCOc1ccc(NC(=O)C(CC(C)C)N2Cc3ccccc3C2=O)cc1 (configuration not stated) | inactive |  |
| CCOc1ccccc1NC(=O)CN1CCCN(Cc2cccc(Cl)c2)S1(=O)=O | inactive |  |
| Cc1ccc(OCCSc2nc(-c3cccs3)nc3cc(=O)[nH]n23)cc1Cl | inactive |  |
| COc1ccc(C2CC(O)(c3ccccc3)Oc3cc(C)cc(C)c32)cc1 (configuration not stated) | inactive |  |
| CC(C)c1ccc(NC(=O)Cn2c3ncccc3c(=O)n2-c2ccccc2)cc1 | inactive |  |
| Cc1oc2c(c1C(=O)N1CCOCC1)C(=O)c1ccccc1C2=O | 16.4 µM (active) |  |
| Cc1cc2c(s1)c1cnn(Cc3c(F)cccc3Cl)c(=O)c1n2C | inactive |  |
| COc1ccc(-c2nc(S(=O)(=O)c3ccccc3)c(N3CCCCC3)o2)cc1 | inactive |  |
| Cc1ccc(C)c(CN2C(=O)c3ccccc3S(=O)c3ccc(C(=O)N4CCOCC4)cc32)c1 (configuration not stated) | inactive |  |
| Cc1ccc(-c2nc3ccccn3c2Nc2ccc(F)cc2)o1 | inactive |  |
| O=C(CNC(=O)c1ccccc1)OC(C(=O)Nc1cc([N+](=O)[O-])ccc1F)c1ccccc1 (configuration not stated) | inactive |  |
| NS(=O)(=O)c1ccc2nc(NC(=O)COc3ccccc3)sc2c1 | inactive |  |
| OCCNc1ncnc2oc(-c3ccco3)c(-c3ccco3)c12 | inactive |  |
| COc1cccc(C2c3c(ncn(-c4cccc(Br)c4)c3=N)Oc3ccc4ccccc4c32)c1 (configuration not stated) | inactive |  |
| CN(C)Cc1cn(-c2ccccc2)nc1-c1ccccc1 | inactive |  |
| N#Cc1nc(NCc2ccc(Cl)c(Cl)c2)c2ncn(CCCO)c2n1 | inactive |  |
| Cc1ccc(NS(=O)(=O)c2ccc(C(=O)NCCCN3CCOCC3)cc2)cc1 | inactive |  |
| O=C(Nc1cccc2cccnc12)C(F)(F)F | inactive |  |
| O=C(NCC1CC1)C1(C(F)(F)F)C/C(=C\CCO)CCCO1 (configuration not stated) | inactive |  |
